In PubChem BioAssay (NCI):
This is part of a sample that, as a whole, favours compounds with a hit. Of some 83,000 tested, about 20% had one in any assay.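 Treatment: one concentration, 48 hours, 96-well format. Scoring: percent growth, with anything below 10 considered active.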 The source made the active and inactive calls.

tested on: RPMI-8226 leukemia; experiment: NCI-60 one-dose screen, 48 h (100 = growth as untreated, 0 = no growth, -100 = all killed); conditions: 10 µM unless noted

Compound	growth
COc1ccc(-c2n[nH]nc2-c2cc3ccccc3s2)cc1O	21.1% (inactive)
Cn1cc(-c2csc(-c3c[nH]c4ccc(F)cc34)n2)c2cccnc21	52% (inactive)
Nc1c(C(=O)Nc2cccc(Br)c2)sc2nc3c(cc12)C(=O)CCC3	38.3% (inactive)
COc1cc(/C=N/Nc2ncnc3c2c(C)nn3-c2ccc(F)cc2)ccc1O	92.5% (inactive)
Nc1ccccc1NC(=O)c1ccc(CN2CCC/C(=C\c3ccccn3)C2=O)cc1	11.8% (inactive)
Cc1ccccc1-c1nc(C(Cl)Cl)nc2cc(-c3ccccc3)nn12	61.6% (inactive)
N#CC1=C(N)Oc2ccc3ccccc3c2C1c1ccccc1 (stereo not given)	21.8% (inactive)
Cc1csc(-c2ccc3c(c2)COC3(CCCN(C)C)c2ccc(F)cc2)c1 (stereo not given)	-31.5% (active)
O=C(O)c1cccc2c1Cc1cc([N+](=O)[O-])ccc1-2	100% (inactive)
COc1ccc(C2C(C#N)=C(N)Oc3c2sc2c(F)cccc32)cc1 (stereo not given)	11.8% (inactive)
CCCCCCCCNc1cccc2c1C(=O)c1ccccc1C2=O	105% (inactive)
CC1(C)CC[C@]2(CO)CC[C@]3(C)C(=CC[C@@H]4[C@@]5(C)CC[C@H](NCO)C(C)(C)[C@@H]5CC[C@]43C)[C@@H]2C1	-29.1% (active)
CNC(=O)c1cc(Oc2ccc3nc(NC(=O)Nc4ccc(Cl)cc4)sc3c2)ccn1	81.7% (inactive)
O=C(c1ccccc1)C(CN1CCOCC1)c1ccccc1 (stereo not given)	-8.68% (active)
NCCn1cc(-c2nc(-c3c[nH]c4ncccc34)cs2)c2ccccc21	78.1% (inactive)
